# Source: the OligoGym collection
# Target: CPD
# Experiment: pooled miR-30 sensor sort-seq; sequence = guide strand
# Conditions: shRNA
# Note: reference of the scale not given here.
row,Sequence,sensor-assay potency score (higher = more potent)
1,TATTTGTGAAGTCTGTATCCAA,0.0284
2,TTTGTTGGAACACAGCATCATC,-1.01
3,TTAGGTATAGCAACTGTGCTAG,0.733
4,TAGCAGTTGATACAGCCTCTGT,-1.16
5,TTTGTAAGTAGTCACTGGGTGA,-0.0209
6,TATTCTTGCAAGGTCTACCTTG,-0.366
7,TTGGAACACAGCATCATCTGGT,0.644
8,TTGTAAATAGTTCCAGTCCTGC,-0.512
9,TTGCGTAGGATCTGTGATCTGA,1.11
10,TTTGTTTGTAAATAGTTCCAGT,0.147
11,TAGTGTTATGAACCAAATCTGT,-0.534
12,TTGACAGTCACATTCTTGGTAA,-0.225
13,TTCATTAGGATACATATTCTTG,-0.698
14,TTGATTGAGCAGATGCACCAAA,-0.419
15,ATAGGTGACACTATAATCCTTC,0.621
16,TTAGGATACATATTCTTGCAAG,-0.612
17,TTTTGCTTGGTACTTATGCTGG,-0.405
18,TTTCACTCCAATGTGAACCTTT,0.41
19,TTGATTCATTGTTTGAATCTGT,0.522
20,TTAGTGATCTTCGATTCTGTTC,-0.307
21,TTCAACAGCAGTTCTCTTCCAA,0.56
22,TTGTTTGTACCTTTATTCCTTC,-0.441
23,TTGAAGTACAGTCTTTCTCTTG,-0.337
24,TTACACTTATTGAATCTCCTTC,0.411

# Target: CPEB3
# Experiment: as above
# Conditions: shRNA
row,Sequence,sensor-assay potency score (higher = more potent)
1,TTTTGCTACATCTGCCACCTAC,-0.378
2,TTGAAGAATATCCTACACCTAG,-0.344
3,TTTATTGCATGCAGCAACCTGA,-0.657
4,TAGAGTAGCGTTCTACTCGTTC,-0.216
5,TTTAATTGATATCCTAGCCTGA,0.351
6,TAGTCTTGCAATCATTGTGTGT,-0.635
7,TTGCAGGTCAGAACACCTCTGT,0.0399
8,TATAACATTAACAACTTGGGGG,0.19
9,TTTGAAAACAAACTATAGCTTG,-0.549
10,TAATATAACATTAACAACTTGG,0.134
11,TTCCATCTGCATCTTGTCCGGG,0.148
12,TTGAAAACAAACTATAGCTTGA,0.15

# Target: CPNE5
# Experiment: as above
# Conditions: shRNA
row,Sequence,sensor-assay potency score (higher = more potent)
1,TTGGTCAGGGATCTCTGCCAGC,-1.14
2,TTCTTCATGACCTCGGTCTTGT,0.503
3,TAACTGGTGGTGAACTCCCCAA,-0.885
4,TTGGTCTGCGCCATGTCCGAGA,-1.04
